Results on 36 compounds are retold here after PubChem BioAssay AID1345085 (National Center for Advancing Translational Sciences (NCATS), 2018).

Records with an inconclusive call do not appear. A number with no mark means an inactive call. Calls of active or inactive are those of the source. Calls follow the shape of the dose curve; as a rule, active = well fitted cell-killing curve with a large enough effect; inconclusive = small, poorly fitted or top-dose-only effect, or effect the other way; inactive = no such curve, though single readings can be large or run the other way.
% is scaled to controls: 0 for no effect and ±100 for the full control effect; potency is read from the fitted curve at half-maximal effect.

For the experiment, the system named is Hek293T. The experiment is described as follows: Confirmatory qHTS for gynecologic anti-cancer compounds from libraries of approved drugs and bioactive compounds. Also: nearly all actives have a fitted effect of over 55% in size. The settings on record: gynecologic cancer cell panel viability, ATPlite luminescence, 48 h; series mostly up to 57.6 µM; activity change, negative = viability loss: at the top concentration. In a few lines:
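Cells (1,000/well) plated 16 h, then exposed 48 h at 37 °C to 11 concentrations (1:3) from 57.5 uM to 0.977 nM. Viability by ATPlite luminescence after 15 min; IC50 derived, with HEK 293T used for selectivity index.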
As to `Nc1ccccc1NC(=O)c1ccc(CNC(=O)OCc2cccnc2)cc1`, the “activity change, negative = viability loss” value is -21.3%.
With `COc1cc2c(Oc3ccc(-c4cnc(Nc5ccc(F)cc5)n(C)c4=O)cc3F)ccnc2cc1OCCCN1CCOCC1`, the Potency is 15300 nM (active).
Regarding `CO[C@@]12[C@H](COC(N)=O)C3=C(C(=O)C(C)=C(N)C3=O)N1C[C@@H]1N[C@@H]12`, the “activity change, negative = viability loss” value is -2.77%.
For `CC1=C(CO)C(=O)O[C@@H]([C@@H](C)[C@H]2CC[C@H]3[C@@H]4C[C@H]5O[C@]56[C@@H](O)C=CC(=O)[C@]6(C)[C@H]4CC[C@]23C)C1`, the Potency is 2370 nM (active).
With `COc1cc2c(c(OC)c1OC)-c1ccc(OC)c(=O)cc1[C@@H](NC(C)=O)CC2`, the “activity change, negative = viability loss” value is -14.6% [at 486 µM].
Consider `CCC(=O)N1CCN(c2ccc(-n3c(=O)ccc4cnc5ccc(-c6cnc7ccccc7c6)cc5c43)cc2C(F)(F)F)CC1`, for which the Potency is 49.8 nM (active).
On to `CCCCc1nc2cc(/C=C/C(=O)NO)ccc2n1CCN(CC)CC`, for which the Potency was 1720 nM (active).
Take `Cc1ccc(C(N)=O)cc1Nc1nccc(-c2cn(C(C)C)c3cnccc23)n1`: the Potency is 13700 nM (active).
Take `CCN[C@H]1C[C@H](C)S(=O)(=O)c2sc(S(N)(=O)=O)cc21`: the “activity change, negative = viability loss” value is 0.966%.
On to `CC(C)Nc1cc(-c2c[nH]c(C(=O)N[C@H](CO)c3cccc(Cl)c3)c2)c(Cl)cn1`, for which the “activity change, negative = viability loss” value is -4.93%.
On to `CCc1c2c(nc3ccc(O)cc13)-c1cc3c(c(=O)n1C2)COC(=O)[C@]3(O)CC`, for which the Potency was 611 nM (active).
On to `Cc1ccn(-c2ccc(-c3ncco3)cc2)c(=O)c1-c1ccc2nc(N)ncc2c1`, for which the “activity change, negative = viability loss” value was 0.323%.
With `CC(=O)c1cnc2ccc(-c3cc(Cl)c(O)c(Cl)c3)nc2c1NC1CCC(CN(C)C)CC1` (stereo unspecified), the Potency was 35.2 nM (active).
On to `COc1cc(N2CCC(N3CCN(C)CC3)CC2)ccc1Nc1ncnc(Nc2ccccc2S(=O)(=O)C(C)C)n1`, for which the Potency is 21700 nM (active).
Take `CN1CCN(c2cccc(Nc3nc4c(-c5ccc(S(C)(=O)=O)cc5)cccn4n3)c2)CC1`: the “activity change, negative = viability loss” value was -4.33%.
As for `O=C(O)c1ccc(Nc2ncc3c(n2)-c2ccc(Cl)cc2C(c2c(F)cccc2F)=NC3)cc1`, the “activity change, negative = viability loss” value is 11.7%.
`Cc1cnc(Nc2cccc(CN3CCOCC3)c2)nc1Nc1cccc(S(=O)(=O)NC(C)(C)C)c1`: the “activity change, negative = viability loss” value is -9.54%.
For `CCCC(Nc1nc(-c2ccc(NC(=O)NCC)c(OC)c2)ncc1C)c1cccnc1` (stereo unspecified), the “activity change, negative = viability loss” value is -23.7%.
For `CC[C@H](CC#N)OC(=O)N[C@@H](C)c1cccc(NC(=O)Nc2ccc(-c3cnco3)c(OC)c2)c1`, the Potency is 76.9 nM (active).
For the compound `CN1CCN(Cc2ccc(NC(=O)Nc3ccc(Oc4cc(NC(=O)C5CC5)ncn4)cc3)cc2C(F)(F)F)CC1`, the Potency was 7690 nM (active).
On to `CCOc1cc2ncc(C#N)c(Nc3ccc(F)c(Cl)c3)c2cc1NC(=O)/C=C/CN(C)C`, for which the Potency was 15300 nM (active).
Consider `C1CCC(C(CC2CCCCN2)C2CCCCC2)CC1` (stereo unspecified), for which the Potency is 27300 nM (active).
On to `Cc1ccc(C(=O)Nc2ccc(Oc3cc4cnn(C)c4cc3-c3cn[nH]c3)c(F)c2)c(=O)n1-c1ccc(F)cc1`, for which the Potency is 1930 nM (active).
Regarding `CCN1CCN(Cc2ccc(Nc3ncc(F)c(-c4cc(F)c5nc(C)n(C(C)C)c5c4)n3)nc2)CC1`, the “activity change, negative = viability loss” value is -21.2%.
As for `Cc1nc(N)nc(N)c1-c1ccc(Cl)c(Cl)c1`, the Potency is 1220 nM (active).
Turning to `Cc1ccc(-n2[nH]c(C)c(N=Nc3cccc(-c4cccc(C(=O)O)c4)c3O)c2=O)cc1C`, the “activity change, negative = viability loss” value is -11%.
Take `COc1cc2c(NC3CCN(C(C)C)CC3)nc(C3CCCCC3)nc2cc1OCCCN1CCCC1`: the Potency is 9680 nM (active).
Regarding `COc1cc(N2CCC(N3CCN(C)CC3)CC2)ccc1Nc1ncc(Cl)c(Nc2ccccc2S(=O)(=O)C(C)C)n1`, the Potency is 21700 nM (active).
Consider `NCCOc1cc(C(=O)Nc2cc(OCCN)c3ccccc3n2)nc(C(=O)Nc2cc(OCCN)c3ccccc3n2)c1`, for which the “activity change, negative = viability loss” value is 3.25%.
In the case of `CCC1C(=O)N(C)c2cnc(Nc3ccc(C(=O)NC4CCC(N5CCN(CC6CC6)CC5)CC4)cc3OC)nc2N1C(C)C` (stereo unspecified), the Potency was 61.1 nM (active).
The same measure, in the same setting: the result for `FC(F)(F)c1ccc(/C=C/c2nc(COc3ccc(CCCCn4ccnn4)cc3)co2)cc1` reads 19.3 nM (active).
As to `CN1C2CCC1CC(OC(=O)[C@H](CO)c1ccccc1)C2` (stereo partly specified), the “activity change, negative = viability loss” value was 0.591%.
Take `NC(=O)c1ccc2nc(-c3ccc(Oc4ccc(Cl)cc4)cc3)[nH]c2c1`: the Potency was 21.7 nM (active).
The same measure, in the same setting: the result for `CC[C@@]1(O)C(=O)OCc2c1cc1n(c2=O)Cc2cc3c(CN(C)C)c(O)ccc3nc2-1` reads 3430 nM (active).
Consider `CS(=O)(=O)c1ccc(-c2cnc(N)c(C(=O)Nc3ccccc3)n2)cc1`, for which the “activity change, negative = viability loss” value is 4.76%.
For the compound `CN(Cc1cnc2nc(N)nc(N)c2n1)c1ccc(C(=O)N[C@@H](CCC(=O)O)C(=O)O)cc1`, the Potency is 109 nM (active).
